Experimental data from PubChem BioAssay.

Target: Torsin-1A-interacting protein 2 (Homo sapiens) (UniProt Q8NFQ8)
Assay: small molecules binding lysate-expressed LULL1 – cell lysate, human LULL1 lysate, 635/667 nm fluorescence, primary screen (AID 1092);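 further: score merges per-feature 667 nm fluorescence with signal-to-noise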
Settings: small-molecule microarray, hLULL1 lysate binding, 635 nm fluorescence; higher = more signal

Sequence of Torsin-1A-interacting protein 2 (Homo sapiens) (Q8NFQ8 whole entry, looked up): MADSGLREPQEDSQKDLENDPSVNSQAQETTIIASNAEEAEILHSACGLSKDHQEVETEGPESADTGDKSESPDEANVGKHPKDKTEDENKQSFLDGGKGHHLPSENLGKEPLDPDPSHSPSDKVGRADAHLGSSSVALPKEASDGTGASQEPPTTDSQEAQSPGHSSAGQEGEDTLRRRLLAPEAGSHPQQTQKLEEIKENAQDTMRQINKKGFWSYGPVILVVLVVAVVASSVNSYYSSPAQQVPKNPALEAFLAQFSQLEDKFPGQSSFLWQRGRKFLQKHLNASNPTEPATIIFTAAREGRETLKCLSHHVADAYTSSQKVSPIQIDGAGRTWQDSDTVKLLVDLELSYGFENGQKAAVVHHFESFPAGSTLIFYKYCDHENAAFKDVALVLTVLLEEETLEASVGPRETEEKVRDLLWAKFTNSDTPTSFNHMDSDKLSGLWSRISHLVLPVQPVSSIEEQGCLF

Question: With `C[C@]1(C(=O)NCCN2CCOCC2)c2ccccc2C(=O)N(Cc2ccc(OC(F)(F)F)cc2)[C@H]1c1ccc(CO)cc1` as the compound, how does the composite z-score read?
Answer: 1.82

Question: Which composite z-score does the source give for `[N-]=[N+]=Nc1ccccc1[C@@H]1OC(c2ccc(OCCCO)cc2)=N[C@]1(CCS(=O)(=O)c1ccccc1)C(=O)NCCN1CCOCC1` here?
Answer: 3.15

Question: `CC(C)CN1C(=O)[C@@]2(Cc3ccccc31)c1ccccc1C(=O)N(Cc1ccccc1C(F)(F)F)[C@H]2c1ccc(CO)cc1` was tested. Which composite z-score did it give?
Answer: -1.21

Question: With `C=CC[C@]1(C(=O)N(C)C)N=C(c2ccc(OCCCO)cc2)O[C@H]1c1ccccc1N=[N+]=[N-]` as the compound, how does the composite z-score read?
Answer: 3.2

Question: `COc1cc2c(cc1OC)CN(C(=O)[C@H]1[C@@H]3C(=O)O[C@@H](c4ccccc4)[C@@H](c4ccccc4)N3[C@@H](c3ccc(OCCO)cc3)[C@]13C(=O)Nc1ccc(C#CC4(O)CCCCCC4)cc13)CC2` was tested. Which composite z-score did it give?
Answer: 2.37

Question: How did the composite z-score turn out when `COCCCNC(=O)[C@@H]1c2ccccc2C(=O)N(Cc2ccccc2C(F)(F)F)[C@H]1c1ccc(CO)cc1` was run?
Answer: 0.73

Question: `C=CC[C@]12N=C(c3ccc(OCCCO)cc3)O[C@H]1c1ccccc1N(C)C2=O` was tested. Which composite z-score did it give?
Answer: 2.78

Question: How did the composite z-score turn out when `CCCC[C@@H]1C[C@H]1[C@@H](NC(=O)c1cccnc1)c1ccc(-c2ccccc2)cc1` was run?
Answer: -0.795

Question: Which composite z-score does the source give for `C[C@@H]1ON(c2ccc(C(=O)OC(C)(C)C)cc2)[C@H](c2ccc(Br)cc2)[C@H]1C(=O)N1C(=O)OC[C@H]1Cc1ccccc1` here?
Answer: 2.22

Question: With `CC(C)CCC[C@@H](C)[C@H]1CC[C@@]2(C)C3=C(CC[C@]12C)[C@@]1(C)CC[C@H](OC(=O)c2ccc(Br)cc2)C(C)(C)C1CC3` (stereo partly specified) as the compound, how does the composite z-score read?
Answer: 0.172

Question: Which composite z-score does the source give for `COc1cc2c(cc1O)C(C)N(Cc1cc3c(cc1Br)OCO3)CC2` (stereo unspecified) here?
Answer: 0.169

Question: Which composite z-score does the source give for `COc1c(C)cc(-c2cc3c(c(Cc4ccccc4)n2)[Si](C(C)C)(C(C)C)OC3)cc1C` here?
Answer: 0.323

Question: For `CN(C)CCCN1C(=O)[C@@]2(c3ccc([N+](=O)[O-])cc3)CC(=O)N(CC34CC5CC(CC(C5)C3)C4)[C@@H]2c2ccc(CO)cc21`, which composite z-score is on record?
Answer: 3.29

Question: For `CO[C@H]1O[C@H](CO)[C@@H](OC(=O)Nc2ccc(C(F)(F)F)cc2)[C@H](OC(=O)Nc2ccc3c(c2)OCO3)[C@H]1OC(=O)Nc1ccc2c(c1)OCO2`, which composite z-score is on record?
Answer: 3.03

Question: How did the composite z-score turn out when `NC(=O)NCC#Cc1ccc2c(c1)[C@]1(C(=O)N2)[C@H](C(=O)Nc2nc3ccccc3s2)[C@H]2C(=O)O[C@H](c3ccccc3)[C@H](c3ccccc3)N2[C@@H]1c1ccc(O)cc1` was run?
Answer: -0.569

Question: For `COCCOC(=O)N1C(=O)[C@@]2(c3cc(C#CC4(O)CCCCCC4)ccc31)[C@H](C(=O)N1CCCCCCC1)[C@H]1C(=O)O[C@H](c3ccccc3)[C@H](c3ccccc3)N1[C@@H]2c1ccc(OCCO)cc1`, which composite z-score is on record?
Answer: 3.7

Question: `COC(=O)[C@@]1(Cc2ccccc2)[C@H]2c3cc(C(=O)N4CCCC4)[nH]c3C[C@H]2CN1C(=O)c1ccccc1` was tested. Which composite z-score did it give?
Answer: 3.51

Question: `CCOC(=O)[C@H]1C/C=C/C[C@H](C(=O)OCC)C(=O)O[C@H]2[C@@H](OC)O[C@H](CO)[C@@H](OC(=O)CCc3ccccc3)[C@@H]2OC1=O` was tested. Which composite z-score did it give?
Answer: 0.0772

Question: Which composite z-score does the source give for `Cc1ccc(F)cc1S(=O)(=O)N[C@@H]1CCN(Cc2ccc(OC(C)C)cc2)C1` here?
Answer: -0.526

Question: With `COCCOC(=O)N1C(=O)[C@@]2(c3cc(C#CC4=CCCCC4)ccc31)[C@H](C(=O)N1CCN(c3ncccn3)CC1)[C@H]1C(=O)O[C@H](c3ccccc3)[C@H](c3ccccc3)N1[C@@H]2c1ccc(O)cc1` as the compound, how does the composite z-score read?
Answer: 1.53

Question: How did the composite z-score turn out when `COC(=O)C1(Cc2ccccc2)C=C2C(=C(C(C)C)C(=O)C2C)CN1` (stereo unspecified) was run?
Answer: 2.41

Question: Which composite z-score does the source give for `O=C1O[C@H](c2ccccc2)[C@H](c2ccccc2)N2[C@H]1[C@@H](C(=O)O)[C@]1(C(=O)Nc3ccccc31)[C@H]2c1ccc(O)cc1` here?
Answer: 1.87

Question: Which composite z-score does the source give for `COc1ccc(NC(=O)O[C@H]2[C@H](OC(=O)Nc3ccc4c(c3)OCO4)[C@@H](OC(=O)Nc3ccc4c(c3)OCO4)[C@@H](OC)O[C@@H]2CO)cc1` here?
Answer: 3.66

Question: Which composite z-score does the source give for `COc1c(C)cc(-c2cc3c(c(-c4ccccc4)n2)[Si](C(C)C)(C(C)C)OC3)cc1C` here?
Answer: -0.495

Question: How did the composite z-score turn out when `C[C@@H](OCc1ccccc1)C1NC(=O)[C@@]23C(=O)N[C@@H](Cc4ccccc4)C2[C@H](C)[C@@]2(C)O[C@H]2C3/C=C/C/C=C\CNC(=O)CNC1=O` (stereo partly specified) was run?
Answer: 0.621

Question: For `COc1ccc([Si](C)(C)[C@@H]2[C@@H](CC(=O)N3CCC[C@H]3CO)O[C@]3(C(=O)N(Cc4ccc(N5C(=O)c6cccc7cccc5c67)cc4)c4ccccc43)[C@H]2C)cc1`, which composite z-score is on record?
Answer: 3.07

Question: Which composite z-score does the source give for `CC1CC/C=C\[C@H]2OC34C=CCN(c5ccc6ccccc6c5)C(=O)[C@H]3N(C(CO)C(C)C)C(=O)[C@@H]4C2C(=O)O1` (stereo partly specified) here?
Answer: 1.76

Question: `COCCOC(=O)N1C(=O)[C@@]2(c3cc(C#CCC(C(=O)OC)C(=O)OC)ccc31)[C@H](c1ccc(OCCO)cc1)N1[C@H](c3ccccc3)[C@H](c3ccccc3)OC(=O)[C@H]1[C@@H]2C(=O)N1CCN(c2ncccn2)CC1` was tested. Which composite z-score did it give?
Answer: 3.17

Question: For `CCOC(=O)[C@H]1C/C=C/C[C@H](C(=O)OCC)C(=O)O[C@H]2[C@@H](OC)O[C@H](CO)[C@@H](OC(=O)Nc3ccc(OC)cc3)[C@@H]2OC1=O`, which composite z-score is on record?
Answer: 2.03

Question: With `O=C1O[C@@H](c2ccccc2)[C@@H](c2ccccc2)N2[C@@H](c3ccc(O)cc3)[C@]3(C(=O)Nc4ccc(C#CC5=CCCCC5)cc43)[C@@H](C(=O)N3CCN(c4ncccn4)CC3)[C@H]12` as the compound, how does the composite z-score read?
Answer: 3.12

Question: How did the composite z-score turn out when `CCCCN1CC=CC23O[C@@H]4/C=C\CCC(C)OC(=O)C4[C@H]2C(=O)N(CCCCCCO)[C@@H]3C1=O` (stereo partly specified) was run?
Answer: 1.4

Question: How did the composite z-score turn out when `CCOC(=O)C[C@H]1[C@H](OC(=O)c2ccc(-c3ccccc3)cc2)[C@@H](NC(=O)c2ccc3ccccc3n2)c2cc(OCCCO)ccc2N1C(=O)c1ccccc1` was run?
Answer: 2.11

Question: With `COc1ccc(NN2C(C(O)c3ccccn3)C=CC3C(=O)N(C4CCCCC4)C(=O)C32)cc1` (stereo unspecified) as the compound, how does the composite z-score read?
Answer: 3.26

Question: With `COc1cc(OC)c(C(O)C2C=CC3C(=O)N(c4ccccc4)C(=O)C3N2Nc2ccc(C#N)cc2)cc1Br` (stereo unspecified) as the compound, how does the composite z-score read?
Answer: 2.64

Question: Which composite z-score does the source give for `COc1ccc([Si](C)(C)[C@H]2[C@H](CCn3cc([C@H](O)c4ccccc4)nn3)O[C@@]3(C(=O)N(Cc4ccc(N5CCOC5=O)cc4)c4ccccc43)[C@@H]2C)cc1` here?
Answer: -0.241

Question: How did the composite z-score turn out when `CCCCC(CC)C(O)C1C=CC2C(=O)N(c3ccccc3)C(=O)C2N1Nc1ccc([N+](=O)[O-])cc1` (stereo unspecified) was run?
Answer: 3.65
